Data on nine compounds can be found in PubChem BioAssay.

Values joined by “and” are separate entries in the source; they are usually repeats but may differ in a detail not shown here. Equal values may be shown once. Active and inactive are the calls of the source.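 How the source made its calls, unless noted: active means compounds whose cell count with miR-34 switched on is under 0.7 times the count with it off; inactive means the rest.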

The subject of assay [1] is Aerobactin synthetase IucA (Klebsiella pneumoniae). Put plainly: IucA aerobactin synthetase inhibitors, biochemical, Tocris library, absorbance (AID 1345561; call rule not given here;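 further: 100% = enzyme without compound and 0% = no enzyme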). As to conditions: purified IucA enzyme assay, absorbance (OD) read-out; stronger effect = lower value;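 tested at 8 µM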.
Assay [2] can be described thus: sensitizers of A549 cells to miR-34 induction, primary screen, imaging, A549 dox-inducible miR-34, nuclei and caspase counts (AID 1347080). As to conditions: A549 miR-34 inducible, Hoechst nuclei count, 48 h.
A short description of assay [3]: viability rescue of complex I mutant cybrids, primary screen, cell-based, galactose medium, ATP luminescence (AID 1645843;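 active means z-score of at least 1.8 in each of two replicates, scored against plate mean and spread of sample wells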;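 further: positive z means more ATP and so rescue of galactose-driven cybrid death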). As to conditions: complex I mutant cybrid cells, 72 h, stronger effect = higher value.
Assay [4] is described as follows: survival rescue of mitochondrial mutant cells in low glucose, primary screen, MELAS cybrids, Rieske KO mouse fibroblasts, CellTiter-Glo (AID 1508586;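 active means mean z-score across replicates of 1.96 or higher in either the MELAS or the Rieske mutant cell line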;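 further: z relative to plate mean and SD of compound and empty wells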).
Assay [5] is described as follows: liver-stage malaria parasite growth inhibition, primary screen, cell-based, HepG2, luciferase luminescence, HepG2 viability (AID 624349; in the data active means parasite load remaining mostly below about 12%, no sharp cut-off; inactive means mostly above about 10%;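 further: 100% = mean of DMSO negative control wells on the same plate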). As to conditions: P. berghei liver stage in HepG2, luciferase luminescence, concentration not given here; parasite load remaining: stronger effect = lower value; viability: measured here: HepG2 viability without parasites.
The nature of assay [6]: phospholipid biosynthesis inhibitors in animal cells, primary screen, cell-based, LOPAC library, screen 4 (AID 1347384; call rule not given here). As to conditions: phospholipid biosynthesis inhibition screen, at 10 µM.
Where [7] appears, read: stronger effect = lower value, cell number ratio, induced over uninduced.
Where [8] appears, read: measured here: relative caspase fold change +Dox/-Dox.
Setting [9] is: measured here: total cells with miR-34 induction, stronger effect = lower value.
The mark [10] stands for this setting: measured here: total cells without miR-34 induction.
[11] abbreviates: MELAS cybrid survival, CellTiter-Glo 48 h, stronger effect = higher value.
The mark [12] stands for this setting: Rieske KO mouse fibroblast survival, CellTiter-Glo 72 h.

With `Cc1cc(/C(=C\Nc2ccc(Cl)cc2)C(=O)Nc2ccc(Cl)cc2)on1`, the remaining activity (as a rule, the signal under treatment as a percentage of the control signal) in assay [1] was 122% (inactive). Also, the fold change was 0.913 (inactive) in assay [2] (setting [7]) and 0.914 in assay [2] (setting [8]). Also, the cell count came to 7920 in assay [2] (setting [9]) and 8680 in assay [2] (setting [10]). The z-score in assay [3] was 0.03 (inactive).
For the compound `COc1cc2ncnc(Nc3ccc(Cl)cc3F)c2cc1OC`, the remaining activity in assay [1] was 98.6% (inactive). Also, the fold change in assay [2] (setting [7]) was 0.989 (inactive) and 1 (inactive); in assay [2] (setting [8]), 0.8 and 1.6. Besides, the cell count was 5840 and 6100 in assay [2] (setting [9]); 5900 and 6080 in assay [2] (setting [10]). Moreover, the z-score in assay [4] (setting [11]) was -0.209 (inactive); in assay [4] (setting [12]), -0.0991; in assay [3] it was 0.365 (inactive).
Turning to `N=C(CC(O)COc1ccccc1-c1ccccc1)N1CCCCC1` (centres undefined), in assay [1], the remaining activity is 113% (inactive). Further, the fold change in assay [2] (setting [7]) is 0.933 (inactive); in assay [2] (setting [8]), 0.891. Moreover, the cell count in assay [2] (setting [9]) is 6170; in assay [2] (setting [10]), 6610. In addition, the z-score in assay [3] was -0.28 (inactive).
In the case of `COc1ccc(C(=O)Nc2sc3c(c2C(N)=O)CCCC3)cc1OC`, the parasite load remaining in assay [5] was 36.2% (inactive). In assay [5], the viability (commonly a read-out of living cells in per cent, often relative to untreated cells) stood at 126%. The remaining activity in assay [1] is 100% (inactive). The fold change in assay [2] (setting [7]) was 0.968 (inactive) and 0.928 (inactive); in assay [2] (setting [8]), 0.55 and 1.37. In addition, the cell count in assay [2] (setting [9]) is 7430 and 8340; in assay [2] (setting [10]), 7670 and 8990. The results for the z-score in assay [4] (setting [11]), in assay [4] (setting [12]) and in assay [3] were -0.293 (inactive), 0.823 and 1.42 (inactive), respectively.
Consider `NS(=O)(=O)c1cccc2c1c([N+](=O)[O-])cc1[nH]c(=O)c(=O)[nH]c12`, for which, in assay [1], the remaining activity is 96.2% (inactive). Moreover, the figures for the fold change in assay [2] (setting [7]) and in assay [2] (setting [8]) were 0.919 (inactive) and 0.625, respectively. In addition, the results for the cell count in assay [2] (setting [9]) and in assay [2] (setting [10]) were 8900 and 9680, respectively. The compound was called inactive in assay [6]. The z-score in assay [3] is -0.025 (inactive).
Consider `CNC(CC(=O)O)C(=O)O` (centres undefined), for which the remaining activity in assay [1] is 97.3% (inactive). In addition, the fold change in assay [2] (setting [7]) was 0.825 (inactive) and 1.05 (inactive); in assay [2] (setting [8]) it was 1.55 and 0.67. In addition, the cell count in assay [2] (setting [9]) was 8200 and 8440; in assay [2] (setting [10]) it was 9940 and 8040. Also, the z-score was -0.165 (inactive) in assay [4] (setting [11]), -0.287 in assay [4] (setting [12]) and 0.29 (inactive) in assay [3].
As to `N#C/C(=C\c1ccc(O)c(O)c1)C(=O)NCCCCc1ccccc1`, the remaining activity in assay [1] was 95.7% (inactive). In addition, the fold change in assay [2] (setting [7]) was 0.982 (inactive); in assay [2] (setting [8]) it was 1.09. Besides, the figures for the cell count in assay [2] (setting [9]) and in assay [2] (setting [10]) were 7480 and 7610, respectively. The z-score in assay [3] is -0.725 (inactive).
With `N=C(N)SCCc1ccc(OCc2ccc([N+](=O)[O-])cc2)cc1`, the remaining activity in assay [1] was 106% (inactive). Moreover, the fold change was 0.959 (inactive) in assay [2] (setting [7]) and 0.93 in assay [2] (setting [8]). The cell count in assay [2] (setting [9]) is 5550; in assay [2] (setting [10]) it was 5790. The call in assay [6] was inactive. Also, in assay [3], the z-score is -0.76 (inactive).
In the case of `CC(=O)c1ccc2c(c1)[C@@H]1C=CC[C@@H]1[C@H](c1cc3c(cc1Br)OCO3)N2`, in assay [1], the remaining activity was 128% (inactive). In addition, the fold change was 1.21 (inactive) and 1.03 (inactive) in assay [2] (setting [7]); 0.332 and 1.3 in assay [2] (setting [8]). Moreover, the cell count is 2540 and 1820 in assay [2] (setting [9]); 2100 and 1760 in assay [2] (setting [10]). Moreover, in assay [3], the z-score is -0.965 (inactive).
